# Source: PubChem BioAssay (NCI)
# Values joined by “and” are separate entries in the source; they are usually repeats but may differ in a detail not shown here. Identical values can stand only once. Compounds without any hit were thinned out: in the full panel of roughly 79,000, 15% have a hit. Some structures have more than one record in an assay (separate samples or runs), and their calls can disagree. Active and inactive are the calls of the source. Rule as the data show it: active = growth inhibition above about 70%; inactive = the rest.
# Experiments:
# [1] = NCI Yeast Anticancer Drug Screen. Data for the rad50 strain (AID 155);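 also: 0% = growth of vehicle-only cultures of the same strain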; conditions: S. cerevisiae rad50 strain growth inhibition, stronger effect = higher value
# How it was run: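 Relative growth inhibition (compound vs vehicle) was measured in yeast with a defined repair-gene alteration.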
# [2] = NCI Yeast Anticancer Drug Screen. Data for the mec2-1 strain (AID 157); conditions: S. cerevisiae mec2-1 strain, stronger effect = higher value
# How it was run: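 Cells of the genetically defined mec2-1 yeast strain are incubated with test compound. Inhibition of growth is calculated against vehicle-treated controls.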
# [3] = NCI Yeast Anticancer Drug Screen. Data for the sgs1 mgt1 strain (AID 161);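 also: 0% = growth of cultures given vehicle only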; conditions: S. cerevisiae sgs1 mgt1 strain, stronger effect = higher value
# How it was run: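 Genetically altered yeast, compound exposure, growth inhibition relative to vehicle.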
# [4] = NCI Yeast Anticancer Drug Screen. Data for the cln2 rad14 strain (AID 165);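 also: 0% = growth equal to vehicle treated cultures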; conditions: S. cerevisiae cln2 rad14 strain, stronger effect = higher value
# How it was run: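 The screen exposed genetically defined yeast (cln2 rad14) to test compounds and scored growth inhibition relative to vehicle-treated controls.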
# [5] = NCI Yeast Anticancer Drug Screen. Data for the bub3 strain (AID 167); conditions: S. cerevisiae bub3 mutant strain, stronger effect = higher value
# How it was run: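 Screening used yeast with an engineered genetic alteration affecting cell cycle control. Compound-exposed cultures were compared with vehicle cultures, and reduced growth was taken as inhibition.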
# [6] = NCI Yeast Anticancer Drug Screen. Data for the mlh1 rad18 strain (AID 175); conditions: S. cerevisiae mlh1 rad18 strain growth inhibition, stronger effect = higher value
# How it was run: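 Compound-treated yeast growth, normalised to vehicle controls. Strain bears defined DNA repair mutations.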
# [7] = at 5.0 µM (retest, dose inferred, filed as 0.5)
# [8] = at 50.0 µM (retest, dose inferred, filed as 5.0)
Compound,"growth inhibition [1, 7]","growth inhibition [1, 8]",growth inhibition ([1]; at 50.0 µM),"growth inhibition [2, 7]","growth inhibition [2, 8]",growth inhibition ([2]; at 50.0 µM),"growth inhibition [3, 7]","growth inhibition [3, 8]",growth inhibition ([3]; at 50.0 µM),"growth inhibition [4, 7]","growth inhibition [4, 8]",growth inhibition ([4]; at 50.0 µM),"growth inhibition [5, 7]","growth inhibition [5, 8]",growth inhibition ([5]; at 50.0 µM),"growth inhibition [6, 7]","growth inhibition [6, 8]",growth inhibition ([6]; at 50.0 µM)
c1ccc(Cc2cc3ccccc3c3ccccc23)cc1,4% (inactive),14% (inactive),20.1% (inactive),5% (inactive),23% (inactive),14.9% (inactive),2% (inactive),-3% (inactive),-6.6% (inactive),16% (inactive),6% (inactive),-0.55% (inactive),2% (inactive),3% (inactive),91.3% (active),4% (inactive),-2% (inactive),82.5% (active)
COc1c(CBr)c(CBr)c(OC)c2c1C(=O)c1ccccc1C2=O,33% (inactive),99% (active),87.2% (active),14% (inactive),99% (active),63.8% (inactive),23% (inactive),99% (active),86.7% (active),2% (inactive),99% (active),41% (inactive),9% (inactive),99% (active),64.2% (inactive),19% (inactive),99% (active),92.8% (active)
O=C(/C=C/c1ccccn1)c1ccccc1,4% (inactive),59% (inactive),9.35% (inactive) and 16.2% (inactive),-13% (inactive),28% (inactive),40% (inactive) and 16.4% (inactive),-1% (inactive),56% (inactive),44.7% (inactive) and 24.4% (inactive),5% (inactive),11% (inactive),7.2% (inactive) and 26.9% (inactive),-5% (inactive),23% (inactive),47.2% (inactive) and 39.9% (inactive),-1% (inactive),29% (inactive),80.7% (active) and 21.1% (inactive)
Nc1cc(F)c2c(c1)Cc1ccccc1-2,1% (inactive),95% (active),84.3% (active),-3% (inactive),60% (inactive),39.2% (inactive),-6% (inactive),84% (active),82.7% (active),8% (inactive),32% (inactive),23.7% (inactive),9% (inactive),92% (active),71% (active),12% (inactive),97% (active),58.1% (inactive)
CN(CCN1C(=O)c2cccc3cccc(c23)C1=O)CCN1C(=O)c2cccc3cccc(c23)C1=O,97% (active),96% (active),98.5% (active),20% (inactive),97% (active),98.2% (active),69% (inactive),97% (active),97.2% (active),15% (inactive),90% (active),83.6% (active),-2% (inactive),95% (active),96% (active),47% (inactive),97% (active),98.1% (active)
O=C(NCCCCCCNC(=O)n1cc(F)c(=O)[nH]c1=O)NCCCOCCOCCOCCOCCOCCOCCOCCOCCOCCOCCOCCOCCOCCOCCOCCOCCOCCOCCOCCOCCOCCCNC(=O)C(O)C(O)C(OC1OC(CO)C(O)C(O)C1O)C(O)CO (stereo unspecified),11% (inactive),95% (active),74.3% (active),7% (inactive),78% (active),89% (active),30% (inactive),81% (active),81.5% (active),16% (inactive),-5% (inactive),27.1% (inactive),1% (inactive),4% (inactive),48.4% (inactive),19% (inactive),97% (active),-10.2% (inactive)
Nc1nc(=S)c2ncn(C3OC(CO)C(O)C3O)c2[nH]1 (stereo unspecified),79% (active),5% (inactive),12.5% (inactive) and 38.5% (inactive),97% (active),6% (inactive),0.4% (inactive) and 92.5% (active),66% (inactive),26% (inactive),-3.7% (inactive) and -8.45% (inactive),49% (inactive),9% (inactive),4.9% (inactive) and 96.8% (active),99% (active),14% (inactive),-4.2% (inactive) and 98% (active),94% (active),52% (inactive),-11.9% (inactive) and 97.5% (active)
